Screening data from PubChem.
JMJD2A Tudor: JMJD2A Tudor domain (human) inhibition; AlphaScreen JMJD2A-Tudor / H3K4me3 peptide binding; Potency, µM (titrated, usually from 114 µM), most hits filed as inhibitors; 390,000 tested, 4.4% active; O75164; note: nearly all actives have a fitted effect of over 50% in size
Target sequence (O75164 whole entry, looked up, the tested form may be a part): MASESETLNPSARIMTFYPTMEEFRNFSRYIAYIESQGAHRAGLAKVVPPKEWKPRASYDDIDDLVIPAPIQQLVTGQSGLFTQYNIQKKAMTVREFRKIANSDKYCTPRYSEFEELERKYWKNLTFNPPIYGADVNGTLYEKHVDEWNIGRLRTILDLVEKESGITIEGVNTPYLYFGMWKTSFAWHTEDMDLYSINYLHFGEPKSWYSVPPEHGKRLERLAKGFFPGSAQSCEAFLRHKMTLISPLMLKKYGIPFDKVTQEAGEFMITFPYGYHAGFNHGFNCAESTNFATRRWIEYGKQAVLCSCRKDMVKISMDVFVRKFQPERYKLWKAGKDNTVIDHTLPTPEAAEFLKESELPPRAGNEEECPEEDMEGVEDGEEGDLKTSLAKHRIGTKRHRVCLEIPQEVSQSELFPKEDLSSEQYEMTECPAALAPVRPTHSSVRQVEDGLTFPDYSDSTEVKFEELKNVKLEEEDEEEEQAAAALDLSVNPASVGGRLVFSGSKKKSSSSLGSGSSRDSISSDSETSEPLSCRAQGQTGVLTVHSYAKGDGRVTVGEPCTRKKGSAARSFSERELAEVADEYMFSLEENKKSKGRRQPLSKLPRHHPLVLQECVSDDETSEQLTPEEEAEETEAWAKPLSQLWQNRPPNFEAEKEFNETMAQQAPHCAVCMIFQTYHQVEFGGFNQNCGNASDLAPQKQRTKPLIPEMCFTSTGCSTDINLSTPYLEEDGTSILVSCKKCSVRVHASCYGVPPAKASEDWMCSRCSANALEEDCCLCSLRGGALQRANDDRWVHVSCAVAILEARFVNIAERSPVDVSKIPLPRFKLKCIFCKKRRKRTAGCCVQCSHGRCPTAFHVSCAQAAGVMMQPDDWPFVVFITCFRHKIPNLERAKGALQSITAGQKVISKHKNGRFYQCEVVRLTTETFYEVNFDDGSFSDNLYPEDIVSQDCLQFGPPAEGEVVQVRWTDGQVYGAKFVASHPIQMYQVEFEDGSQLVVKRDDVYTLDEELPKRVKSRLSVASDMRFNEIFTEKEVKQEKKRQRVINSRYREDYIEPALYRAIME
HP1b chromo inh: inhibitors of HP1-beta chromodomain binding to methylated histone tails. AlphaScreen HP1-beta / biotin-H3K9me3 peptide binding. P83916. Potency, µM (doses to about 114 µM), most hits filed as inhibitors. 390,000 tested, 0.56% active; note: nearly all actives have a fitted effect of over 70% in size
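AlphaScreen: HP1-beta (50 nM) preformed 30 min with biotin-H3(1-18)K9me3 peptide (50 nM) in PBS pH 7.4, 0.01% Tween-20. Compound added for 30 min at RT, then streptavidin donor/nickel chelate acceptor beads (10 ug/mL) for 30 min.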
Sfp PPTase inh: Sfp phosphopantetheinyl transferase inhibition | Potency, µM, actives largely listed as inhibitors | Biochemical Sfp PPTase activity, qHTS | Q9F4F7 | AID 1490 | 310,000 tested, 3.5% active;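 note: the enzyme is Sfp with the accession as filed and its product quenches rhodamine fluorescence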
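Sfp 15 nM + cpd, 15 min RT; start w/ rhodamine-CoA 5 uM, BHQ-2-YbbR 12.5 uM (final); 50 mM Hepes pH 7.6, 10 mM MgCl2, 0.01% NP-40, 0.01% BSA; read 525/598 nm at 0 and 30 min.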
G9a inh: inhibitors of human histone lysine methyltransferase G9a; Q96KQ7; G9a H3K9 monomethylation, AlphaScreen, 2 h; 350,000 tested, 8.8% active; AID 504332; Potency, µM (highest dose often 102 µM), usual class: inhibitors; note: nearly all actives have a fitted effect of over 75% in size
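G9a (20 nM) preincubated 15 min RT with compounds, then 500 nM biotinylated H3K9 peptide and 20 uM SAM added; 2 h RT reaction. Monomethyl-H3K9 product detected by AlphaScreen with anti-H3K9me1 antibody, streptavidin donor and anti-rabbit IgG acceptor beads.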
L3MBTL1 inh: blocks human L3MBTL1. Q9Y468. Potency, µM (titrated, usually from 57.1 µM), usual class: inhibitors. AlphaScreen L3MBTL1–H3K9me1 peptide binding. 230,000 tested, 0.66% active; note: nearly all actives have a fitted effect of over 60% in size
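First, the protein-peptide complex forms for 30 min at room temperature (L3MBTL1 50 nM, biotinylated H3K9me1 peptide 75 nM). Next, compounds are pin-transferred and incubated 30 min. Finally, AlphaScreen beads are added and read after 30 min.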
BAZ2B block: inhibitors of human BAZ2B bromodomain; Q9UIF8; AlphaScreen BAZ2B-H3K14Ac peptide displacement; Potency, µM (doses to about 114 µM), most hits filed as inhibitors; 360,000 tested, 4.4% active; AID 504333; note: nearly all actives have a fitted effect of over 60% in size
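Compounds, titrated to a top concentration of 110 uM, were incubated 30 min at room temperature with preformed BAZ2B/acetyl-K14 H3 peptide complex (50 nM each). Proximity signal was measured by AlphaScreen after 20 min with beads.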
Numbers stand for hits; i = inactive; ? = inconclusive; nt = no result shown; [ ] = another dose, or the depositor's remark. This is a sample that favours compounds with a hit; in the whole collection about 12% have one here. Calls come from the whole dose curve; as a rule, active = well fitted curve in the direction sought with a large enough effect; inconclusive = small, poorly fitted or top-dose-only effect, or another doubt; inactive = no such curve, though single readings can be large; an effect the other way counts as inactive or inconclusive.

SMILES	JMJD2A Tudor	HP1b chromo inh	Sfp PPTase inh	G9a inh	L3MBTL1 inh	BAZ2B block
COCCNC(=O)c1ccc2c(c1)NC(=O)CS2	i	i	i	i	i	i
CC1=C(C)CC(c2ccccc2)C(C(=O)c2ccccc2O)C1 (stereo not given)	nt	nt	i	nt	nt	nt
CCCN1CNc2c(c(=O)[nH]c(=S)n2CCc2ccc(Cl)cc2)C1	i	i	nt	nt	nt	nt
Cc1ccc2nc(C)c(CN3CCN(c4ccc([N+](=O)[O-])cc4Cl)CC3)n2c1	nt	nt	i	50µM	nt	40µM
COc1ccc(CCNC(=O)C(=O)NCC(c2cccs2)S(=O)(=O)c2cccs2)cc1 (stereo not given)	i	i	nt	i	nt	i
Oc1c(C(c2ccccc2Cl)N2CCC(O)CC2)sc2nc(-c3ccco3)nn12 (stereo not given)	i	i	nt	?	nt	i
O=C1C(O)=C(O)C(=O)c2ccccc21	56µM	?	nt	nt	nt	nt
NS(=O)(=O)c1ccc(NC(=O)c2cccc(N3C(=O)c4ccccc4C3=O)c2)cc1	?	i	?	10µM	nt	?
CC1=C(c2ccc(C)c(C)c2)S(=O)(=O)N(Cc2ccc(C(=O)NCc3cccc(C)c3)cc2)C1=O	i	i	nt	i	nt	i
Cc1ccccc1CNCc1c(C(=O)O)c(C)n(Cc2ccc(F)cc2Cl)c1C	i	i	nt	i	nt	i
O=C(O)C1CC=CC2CCN(C3CC3)C(=O)C21 (stereo not given)	i	i	i	nt	nt	nt
CC(C)N(C(=O)CSc1nnc(-c2cc3ccccc3cc2O)n1Cc1ccco1)C(C)C	i	i	i	12.6µM	i	i
Cc1ccc(CCNC(=O)CCCn2nc(C)c3c(C)n(-c4ccccc4)nc3c2=O)cc1	i	i	nt	i	nt	i
O=C1C2C3C=CC(CO)(O3)C2C(=O)N1c1ccc(-c2ccccc2)cc1 (stereo not given)	nt	nt	5µM	1µM	i	i
Cc1cc(-n2c(C)cc(C(=O)CN3C(=O)NC4(CCCCCC4)C3=O)c2C)no1	i	i	i	i[2.33 µM]	i	?
CCC1(C)Cc2ccccc2-c2c1c(=O)n(-c1ccc(C)cc1)c1nnnn21 (stereo not given)	i	i	i	50µM	nt	i
COc1ccc(NS(=O)(=O)c2ccc(OC)c3ccccc23)cn1	79µM	?	i	i	i	i
Nn1c(SCc2ccccc2)nnc1-c1ccccn1	i	i	i	i[12.7 µM]	i	14µM
CN(C)c1ccc(CN(CC2CCCO2)C(=O)c2cc3ccccc3o2)cc1 (stereo not given)	45µM	?	nt	6.3µM	?	10µM
COc1ccc(N2CCN(C(=O)COCc3cc(-c4ccc5c(c4)OCO5)on3)CC2)cc1	i	i	i	14.1µM	nt	?
Fc1cccc(NCc2cn3ccccc3n2)c1	i	i	i	i[12.7 µM]	i	?
Cc1ccc(NC(=O)CSc2nccn2-c2ccccc2)cc1	?	i	nt	?	nt	?
O=C(CSc1ccc2nnc(-c3ccccn3)n2n1)Nc1nccs1	32µM	i	i	i	nt	nt
CCn1c(SCC(=O)c2c(N)n(C3CC3)c(=O)[nH]c2=O)nnc1-c1ccccc1OC	i	i	nt	2µM	i	i
Cc1cccc(CNC(=O)c2ccc3nc(-c4ccccc4)c(-c4ccccc4)nc3c2)c1	i	i	nt	i	nt	i
SMILES	JMJD2A Tudor	HP1b chromo inh	Sfp PPTase inh	G9a inh	L3MBTL1 inh	BAZ2B block
CCN(c1cc(C)cc(C)c1)S(=O)(=O)c1nnc(NC(=O)C2CCCCC2)s1	i	i	nt	?	nt	i
COCCCNC(=S)NNC(=S)Nc1ccc(OC)cc1	1.78µM	?	50.1µM	nt	nt	i
COc1cc2c(c(OC)c1)C(c1cccc(F)c1F)CC(=O)N2 (stereo not given)	i	i	nt	i	nt	i
COc1ccc(CNCc2ccc(OC)c3ccccc23)cc1	?	i	i	i	nt	?
CCc1nn2c(=O)cc(COC(=O)CNC(=O)c3ccccc3)nc2s1	i	i	nt	i	nt	i
O=C1C=C(O)c2cccc(O)c2C1=O	?	i	i	i	nt	?
Nc1cccc(CN2CCCC2)c1	i	i	i	nt	i	i
CCc1ccc(-n2c(=O)c3c4c(sc3n(CC(=O)N3CCC(C)CC3)c2=O)CCC4)cc1	i	i	nt	i	nt	i
C=CC[C@@](C(C)=O)(C(=O)OC)C(NC(=O)OC(C)(C)C)c1ccccc1 (stereo not given in full)	nt	nt	i	nt	nt	nt
COc1ccc(C2C(C(N)=O)=C(C)Nc3nc(CCCO)nn32)c(OC)c1 (stereo not given)	i	i	nt	i	nt	i
CCOC(=O)c1c(C)[nH]c(O)c1C=Nc1ccccc1	?	i	?	i	i	50.1µM
COc1ccc(NC(=O)/C(Cl)=C(/Cl)S(=O)Cc2ccccc2)cn1 (stereo not given)	i	i	40µM	11µM	nt	i
CCNC(=S)N/N=C(\C)c1ccc(N2CCOCC2)cc1	i	i	i	i	i	i
CCN1CCN(C(=S)Nc2ccc3nc4n(c(=O)c3c2)CCCCC4)CC1	i	i	i	45µM	i	i
CCOc1ccc(NC(=O)c2ccc3c(c2)CCN3S(=O)(=O)c2ccc(Cl)cc2)cc1	i	i	nt	i	nt	i
CC(=O)c1ccc(OCCCC(=O)Nc2cc(S(=O)(=O)N3CCCCC3)ccc2C)cc1	i	i	nt	35.5µM	i	i
CC1=C(C(=O)Nc2ccc(F)cc2F)C2(CCCCCC2)OC1=O	i	i	nt	i	nt	i
CC(C)CC(CSc1ccc(Br)cc1)N1CCN(CCc2ccccc2)CCC1=O (stereo not given)	i	i	i	nt	nt	nt
Cc1nc(N=Nc2ccc(C(=O)O)cc2)c(COP(=O)(O)O)c(C=O)c1O	nt	nt	nt	40µM	nt	nt
O=C1C2C3CCC(C3)C2C(=O)N1Cc1ccco1 (stereo not given)	i	i	i	i	i	i
C[C@@H]1CN([C@H](C)CO)C(=O)c2cc(NC(=O)c3ccncc3)ccc2O[C@@H]1CN(C)C(=O)Nc1ccccc1	50µM	i	nt	nt	i	nt
Cc1cc(C(=O)CSc2nncs2)c(C)n1-c1ccc2c(c1)OCO2	?	?	i	?	i	44.7µM
NC(=O)C1CCCN(Cc2ccc(Cl)cc2)C1 (stereo not given)	3.16µM	i	i	3.55µM	nt	79.4µM
CC(C)CNC(=O)C1Nc2ccc(OC(F)(F)F)cc2C2C=CCC12 (stereo not given)	?	i	nt	nt	nt	nt
Cc1ccc(N(CC(=O)Nc2ccc(Cl)cc2)S(=O)(=O)c2cccc3nonc23)cc1	?	i	nt	?	nt	nt
c1ccc(CN2CCC(=NNc3nc4ccccc4[nH]3)CC2)cc1	?	i	i	i	?	nt
